Test results reported in PubChem BioAssay AID1159580 (chemical genetic matrix, 2015).
“And” between values parts separate entries of the source, which are not always exact repeats. Equal entries are not always repeated. Out of some 5,500 compounds screened, about 2,000 (36%) were called active. Roughly 18% stayed inconclusive and do not appear here. Cut-off read from the data, not from the text of the source: active = normalized growth mostly below about 0.91 (no sharp cut-off); inconclusive = no clear call, values can overlap the other calls; inactive = mostly above about 0.92. This is one part of the list.

Assay: chemical genetic growth profiling, strain panel (AID 1159580);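 note: tested at 20 µM; growth read once vehicle control cultures reached saturation at 30 °C; 1 = growth at the plate median or of vehicle wells; lower values mean less growth of the strain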
Conditions: S. cerevisiae deletion strains, growth OD

Measured: normalized growth

CC(C)(C)CC(C)(C)c1ccc(O)c(Cc2ccc(Cl)cc2Cl)c1
inactive: locus YAL021C, strain ccr4, stronger effect = lower value 1 | locus YAL026C, strain drs2, stronger effect = lower value 1.03 | locus YAL030W, strain snc1, stronger effect = lower value 1.01 | locus YBL061C, strain skt5, stronger effect = lower value 1.01 | locus YBR009C, strain hhf1, stronger effect = lower value 0.995 | locus YBR021W, strain FUR4, stronger effect = lower value 0.993 | locus YBR023C, strain chs3, stronger effect = lower value 1.02 | locus YBR171W, strain sec66, stronger effect = lower value 1.02 | locus YBR229C, strain ROT2, stronger effect = lower value 1.01 | locus YBR231C, strain swc5, stronger effect = lower value 1.01 | locus YBR279W, strain paf1, stronger effect = lower value 1.02 | locus YCL011C, strain gbp2, stronger effect = lower value 1.01 | locus YCL016C, strain dcc1, stronger effect = lower value 1.01 | locus YCL029C, strain bik1, stronger effect = lower value 1.02 | locus YCL061C, strain MRC1, stronger effect = lower value 1.02 | locus YCL069W, strain vba3, stronger effect = lower value 1.03 | locus YCR088W, strain abp1, stronger effect = lower value 1.02 | locus YDL005C, strain med2, stronger effect = lower value 1.03 | locus YDL035C, strain GPR1, stronger effect = lower value 1.01 | locus YDL040C, strain nat1, stronger effect = lower value 1 | locus YDL074C, strain BRE1, stronger effect = lower value 1.01 | locus YDL101C, strain DUN1, stronger effect = lower value 1 | locus YDL134C, strain PPH21, stronger effect = lower value 1 | locus YDL185W, strain tfp1, stronger effect = lower value 1.01 | locus YDL192W, strain arf1, stronger effect = lower value 1.01 | locus YDR001C, strain nth1, stronger effect = lower value 1.02 | locus YDR069C, strain doa4, stronger effect = lower value 1.02 | locus YDR101C, strain arx1, stronger effect = lower value 0.997 | locus YDR137W, strain rgp1, stronger effect = lower value 1.03 | locus YDR159W, strain sac3, stronger effect = lower value 1.02 | locus YDR162C, strain NBP2, stronger effect = lower value 1 | locus YDR195W, strain ref2 1.08 | locus YDR297W, strain sur2, stronger effect = lower value 1.01 | locus YDR318W, strain mcm21, stronger effect = lower value 1.01 | locus YDR334W, strain swr1, stronger effect = lower value 1.04 | locus YDR335W, strain msn5, stronger effect = lower value 1.04 | locus YDR388W, stronger effect = lower value 1.01 | locus YDR392W, strain spt3, stronger effect = lower value 0.894 | locus YDR502C, strain sam2, stronger effect = lower value 1.02 | locus YEL003W, strain gim4, stronger effect = lower value 1.02 | locus YEL037C, strain rad23, stronger effect = lower value 1.02 | locus YEL061C, strain CIN8 (second series), stronger effect = lower value 1.03 | locus YEL061C, strain CIN8, stronger effect = lower value 1 | locus YER015W, strain faa2, stronger effect = lower value 1.01 | locus YER016W, strain bim1, stronger effect = lower value 1.03 | locus YER110C, stronger effect = lower value 1.02 | locus YER111C, strain swi4, stronger effect = lower value 1.05 | locus YER155C, strain BEM2 (second series), stronger effect = lower value 1.08 | locus YER155C, strain BEM2, stronger effect = lower value 0.998 | locus YER167W, strain BCK2, stronger effect = lower value 1 | locus YFR010W, strain ubp6, stronger effect = lower value 1.02 | locus YGL078C, strain dbp3, stronger effect = lower value 1.02 | locus YGL086W, strain mad1, stronger effect = lower value 1.01 | locus YGL167C, strain pmr1, stronger effect = lower value 1.02 | locus YGL173C, strain kem1, stronger effect = lower value 1.02 | locus YGL227W, strain vid30, stronger effect = lower value 1.02 | locus YGL240W, strain doc1, stronger effect = lower value 1.03 | locus YGL248W, strain PDE1, stronger effect = lower value 1 | locus YGL253W, strain hxk2, stronger effect = lower value 1.03 | locus YGR078C, strain PAC10, stronger effect = lower value 0.997 | locus YGR135W, strain pre9, stronger effect = lower value 1.01 | locus YGR229C, strain SMI1, stronger effect = lower value 0.992 | locus YGR252W, strain gcn5, stronger effect = lower value 1.04 | locus YHR013C, strain ard1, stronger effect = lower value 1.02 | locus YHR027C, strain rpn1, stronger effect = lower value 1.02 | locus YHR030C, strain SLT2, stronger effect = lower value 1 and 1.03 | locus YHR079C, strain IRE1 (second series), stronger effect = lower value 1.01 | locus YHR079C, strain IRE1, stronger effect = lower value 1.05 | locus YHR094C, strain hxt1, stronger effect = lower value 1.01 | locus YHR129C, strain ARP1, stronger effect = lower value 1.01 | locus YHR142W, strain chs7, stronger effect = lower value 1.02 | locus YHR200W, strain rpn10, stronger effect = lower value 1.01 | locus YIL066C, strain RNR3, stronger effect = lower value 1.01 | locus YIL073C, strain SPO22, stronger effect = lower value 1.04 | locus YIL125W, strain kgd1, stronger effect = lower value 1.02 | locus YIR030C, strain dcg1, stronger effect = lower value 1.02 | locus YJL092W, strain hpr5, stronger effect = lower value 1.02 | locus YJL095W, strain BCK1 (second series), stronger effect = lower value 1.01 | locus YJL095W, strain BCK1, stronger effect = lower value 1.01 and 1.04 | locus YJL115W, strain asf1, stronger effect = lower value 1.04 | locus YJL129C, strain trk1, stronger effect = lower value 0.981 | locus YJL134W, strain LCB3, stronger effect = lower value 1.01 | locus YJL154C, strain vps35, stronger effect = lower value 1.02 | locus YJL164C, strain tpk1, stronger effect = lower value 0.994 | locus YJL166W, strain qcr8, stronger effect = lower value 1.02 | locus YJL168C, strain set2, stronger effect = lower value 1.01 | locus YJL187C, strain SWE1 (second series), stronger effect = lower value 1.01 | locus YJL187C, strain SWE1, stronger effect = lower value 1.01 | locus YJR043C, strain POL32, stronger effect = lower value 1.01 | locus YJR066W, strain TOR1, stronger effect = lower value 0.925
